One assay concerns Klebsiella pneumoniae. To be noted: Concentration 32 ug.mL-1;; ASSAY_TEST Inhibition of Bacterial Growth; detection method Absorption (OD600); MEDIA CAMHB; plate type 384well; NBS; CORNING #3640; time 18 hr.
Another assay concerns Candida albicans. To be noted: Concentration 32 ug.mL-1; ASSAY_TEST Inhibition of Fungal Growth; detection method Absorption (OD530).
The subject of another assay is Cryptococcus neoformans. To be noted: Concentration 32 ug.mL-1; ASSAY_TEST Inhibition of Fungal Growth; detection method Resazurin; Absorption (OD600-OD570); plate type 384well; NBS; CORNING #3640.

SMILES strings stand for the structures. Results with a measured potency or affinity are listed apart.

Take `CCOC(=O)c1ccccc1NC(=O)Cn1nc2c3cc(-c4ccc(Cl)cc4)nn3ccn2c1=O`: the Inhibition was 14.78% in the assay with Klebsiella pneumoniae, 2.98% in the assay with Candida albicans and -20.88% with Cryptococcus neoformans.
As to `COC(=O)c1ccc(NC(=O)Cn2nc3c4cc(-c5ccc(Cl)cc5)nn4ccn3c2=O)cc1`, the Inhibition is reported as 10.1% in the assay on Klebsiella pneumoniae, 2.64% in the assay on Candida albicans and -4.53% with Cryptococcus neoformans.
On to `CCc1ccc(N(Cc2ccc(F)cc2)S(=O)(=O)c2cccn3c(C)nnc23)cc1`, for which the Inhibition was -1.65% in the assay on Klebsiella pneumoniae, 6.88% with Candida albicans and -7.64% in the assay with Cryptococcus neoformans.
On to `Cc1cccc(C)c1NC(=O)Cn1nc2c(Sc3ccccc3)nccn2c1=O`, for which the Inhibition in the assay on Klebsiella pneumoniae is on record as -1.09%; in the assay on Candida albicans, 0.55%; with Cryptococcus neoformans, -9.17%.
Consider `CC1CC(C)CN(c2nccn3c(=O)n(CC(=O)NCc4ccccc4Cl)nc23)C1` (stereo unspecified), for which the figures for the Inhibition with Klebsiella pneumoniae, with Candida albicans and in the assay with Cryptococcus neoformans were 9.46%, -0.66% and -5.61%, respectively.
On to `Cc1ccc(N(Cc2ccc(F)cc2)S(=O)(=O)c2ccc3nnc(C)n3c2)cc1`, for which the Inhibition in the assay on Klebsiella pneumoniae is listed as 5.71%; in the assay with Candida albicans, 1.54%; in the assay with Cryptococcus neoformans it was -13.44%.
As for `CCC(Sc1nnc2c(=O)n(-c3cccc(OC)c3)ccn12)C(=O)Nc1cc(C)ccc1C` (stereo unspecified), the Inhibition with Klebsiella pneumoniae is 11.08%; with Candida albicans, 1.67%; in the assay with Cryptococcus neoformans it was -10.57%.
Consider `Cc1ccc(NC(=O)Cn2nc3c4cc(-c5ccc(C)c(C)c5)nn4ccn3c2=O)c(C)c1`, for which the values for the Inhibition with Klebsiella pneumoniae, in the assay on Candida albicans and with Cryptococcus neoformans were -6.92%, -0.38% and -15.91%, respectively.
In the case of `Cc1cc2nn(CC(=O)Nc3cc(F)ccc3F)c(=O)n2c(Nc2ccc(C)c(F)c2)n1`, the values for the Inhibition with Klebsiella pneumoniae, with Candida albicans and with Cryptococcus neoformans were 8.03%, 1.75% and -8.46%, respectively.
In the same order, the values of `COc1cccc(Oc2nccn3c(=O)n(CC(=O)Nc4ccc5c(c4)OCO5)nc23)c1` are 7.21%, 1.19% and -8.5%.
For `COc1ccc(N(Cc2ccc(C)cc2)S(=O)(=O)c2ccc3nnc(C)n3c2)cc1`, the results for the Inhibition with Klebsiella pneumoniae, with Candida albicans and in the assay on Cryptococcus neoformans were -1.06%, 4.08% and -1.52%, respectively.
For the compound `CCCCn1c(=O)c2sccc2n2c(=O)n(CC(=O)c3cccc(OC)c3)nc12`, the values for the Inhibition in the assay on Klebsiella pneumoniae, with Candida albicans and with Cryptococcus neoformans were 13.89%, 1.56% and -15.97%, respectively.
In the same order, the values of `Cc1ccc(-c2cc3c4nn(CC(=O)Nc5cc(F)ccc5C)c(=O)n4ccn3n2)cc1C` are 2.94%, -1.13% and -10.17%.
For the compound `Cc1cc(C)c(NC(=O)Cn2nc3n(C)c(=O)c4c(c(-c5ccccc5)cn4C)n3c2=O)c(C)c1`, the Inhibition in the assay on Klebsiella pneumoniae is reported as 4.68%; with Candida albicans, 0.24%; in the assay on Cryptococcus neoformans, -1.33%.
On to `COc1ccc(-c2cc3c4nnc(SCC(=O)Nc5ccccc5C(F)(F)F)n4ccn3n2)cc1`, for which the Inhibition was 8.66% with Klebsiella pneumoniae, 3.79% in the assay on Candida albicans and -13.07% in the assay with Cryptococcus neoformans.
Consider `COC(=O)c1sccc1NC(=O)Cn1nc2c(Oc3ccccc3)nc3ccccc3n2c1=O`, for which the Inhibition is given as 10.72% with Klebsiella pneumoniae, 1.3% with Candida albicans and -16.14% in the assay on Cryptococcus neoformans.
With `CCc1nnc2c(=O)n(CC(=O)Nc3cc(Cl)ccc3Cl)c3ccccc3n12`, the Inhibition in the assay with Klebsiella pneumoniae is reported as 6.11%; with Candida albicans, 2.89%; in the assay on Cryptococcus neoformans, -19.25%.
Turning to `COC(=O)c1ccc(NC(=O)Cn2nc3ccc(S(=O)(=O)C4CCCCC4)nn3c2=O)cc1`, the values for the Inhibition with Klebsiella pneumoniae, in the assay with Candida albicans and with Cryptococcus neoformans were 9.79%, 17.49% and -8.73%, respectively.
As for `Cc1ccc(NC(=O)CSc2nnc3n(CC4CCCO4)c(=O)c4sccc4n23)cc1F` (stereo unspecified), the results for the Inhibition in the assay with Klebsiella pneumoniae, in the assay on Candida albicans and in the assay with Cryptococcus neoformans were 6.62%, -2.27% and -15.18%, respectively.
Take `CCOC(=O)c1ccc(NC(=O)Cn2nc3ccc(Sc4cccc(F)c4)nn3c2=O)cc1`: the Inhibition in the assay with Klebsiella pneumoniae is given as 10.14%; in the assay on Candida albicans, 3.42%; with Cryptococcus neoformans it was -9.72%.
`CN(C)C(=O)CSc1nnc2c(=O)n(-c3ccc(F)cc3)ccn12`: the results for the Inhibition in the assay with Klebsiella pneumoniae, with Candida albicans and in the assay on Cryptococcus neoformans were 10.89%, 3.85% and -5.4%, respectively.
In the case of `Cc1nnc2ccc(S(=O)(=O)N(Cc3cccc(F)c3)c3cccc(Cl)c3)cn12`, the results for the Inhibition in the assay on Klebsiella pneumoniae, with Candida albicans and in the assay with Cryptococcus neoformans were -2.92%, -0.21% and -11.05%, respectively.
`Cc1ccc(NC(=O)CSc2nnc3c(=O)n(-c4ccccc4)ccn23)c(C)c1`: the values for the Inhibition in the assay with Klebsiella pneumoniae, with Candida albicans and in the assay with Cryptococcus neoformans were -2.79%, 2.18% and -11.34%, respectively.
Regarding `Cc1ccc(Oc2nc3ccccc3n3c(=O)n(CC(=O)Nc4cccc(C(F)(F)F)c4)nc23)cc1`, the values for the Inhibition in the assay on Klebsiella pneumoniae, in the assay on Candida albicans and with Cryptococcus neoformans were 8.2%, 1.82% and -21.42%, respectively.
Consider `O=C(CSc1nnc2c3cc(-c4ccc(F)cc4)nn3ccn12)Nc1ccccc1C(F)(F)F`, for which the Inhibition with Klebsiella pneumoniae was -6.96%; in the assay with Candida albicans it was 5.14%; in the assay on Cryptococcus neoformans, -18.14%.
In the case of `COC(=O)c1cccc(NC(=O)Cn2nc3c(N4CCC(C)CC4)nccn3c2=O)c1`, the Inhibition in the assay on Klebsiella pneumoniae is 5.33%; with Candida albicans, 2.15%; in the assay on Cryptococcus neoformans it was -12.99%.
In the same order, the values of `Cc1cccc(NC(=O)Cn2nc3c4cc(-c5ccc(Cl)cc5)nn4ccn3c2=O)c1` are 1.22%, 16.29% and -21.44%.
